Screen size: about 96,000 compounds; about 20,000 (21%) were called active. The list is a sample of the results. Unmarked numbers belong to inactive results.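 Rule for the calls: active = CYP2C19 inhibition above a set limit at 5 µM in the primary screen (cut at about 50% in these data); inactive = the rest.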

The inhibition is the drop in the measured response relative to a control, in per cent.

For this assay, the target named is Cytochrome P450 2C19 (Homo sapiens) (UniProt P33261). The assay is described as follows: blockers of cytochrome P450 2C19 activity – biochemical, luminescence, ADME assay, primary screen (AID 778).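 Note: plate controls were negative control wells for no effect and 2.5 mM tranylcypromine positive control for full effect.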 To be noted: CYP2C19 Supersomes, luciferin-H EGE luminescence, 30 min; at 5 µM; stronger effect = higher value.
Cytochrome P450 2C19 (Homo sapiens), sequence (P33261 whole entry, looked up): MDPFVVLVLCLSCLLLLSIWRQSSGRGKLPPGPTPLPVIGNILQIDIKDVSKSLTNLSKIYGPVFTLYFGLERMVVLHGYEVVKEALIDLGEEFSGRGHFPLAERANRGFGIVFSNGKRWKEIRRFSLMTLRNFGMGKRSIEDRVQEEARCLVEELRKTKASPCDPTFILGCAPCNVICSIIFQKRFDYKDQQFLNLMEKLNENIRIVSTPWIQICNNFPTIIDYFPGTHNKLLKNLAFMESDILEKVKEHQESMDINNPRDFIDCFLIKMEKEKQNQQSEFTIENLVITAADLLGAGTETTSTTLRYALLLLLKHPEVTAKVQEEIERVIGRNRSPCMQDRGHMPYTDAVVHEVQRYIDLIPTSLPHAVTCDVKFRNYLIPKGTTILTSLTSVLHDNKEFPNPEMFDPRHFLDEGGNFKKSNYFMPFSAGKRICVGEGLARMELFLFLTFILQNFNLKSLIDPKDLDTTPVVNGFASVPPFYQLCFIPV
As to `O=C(CN1CCN(C(=O)c2cccc(F)c2)CC1)Nc1ccccc1F`, the inhibition was 42.8%.

`CCCc1ccc(OCc2ccc(C(=O)N/N=C/c3cccc([N+](=O)[O-])c3)o2)c(OC)c1`: the inhibition was -4.7%.

Take `CC(=O)c1sc2nc(SCC(=O)N3CCCCC3)[nH]c(=O)c2c1C`: the inhibition was 15.5%.

For the molecule `O=C(NCCc1ccccc1)/C(=C\c1ccc([N+](=O)[O-])cc1)NC(=O)c1ccccc1`, the inhibition was -1.2%.

With `CCOc1cc2[nH]c(=O)n(CCC(=O)NCc3ccc(OC)cc3)c(=O)c2cc1OCC`, the inhibition is -6%.

Turning to `Cc1nn(C)c(Oc2ccc(Cl)cc2)c1C=O`, the inhibition was 27.7%.

`O=C(OCc1cc2ccccc2[nH]c1=O)c1cccnc1`: the inhibition is 25.1%.

In the case of `CCN(CC)P(=O)(C(NC(=O)OC)C(F)(F)C(F)(F)C(F)(F)C(F)F)N(CC)CC` (stereo not given), the inhibition is 10%.

On to `CCCCn1c(CCCNC(=O)CC)nc2ccccc21`, for which the inhibition is -20%.

Consider `CCCCCCC(=O)N(O)C1CC(=O)N(c2ccccc2)C1=O` (stereo not given), for which the inhibition is 27.1%.

With `Cc1occc1C(=O)Nc1nnc(-c2ccncc2)s1`, the inhibition was 98.1% (active).

Take `N#CCSc1nc2c(c(=O)n1Cc1ccccc1)C1(CCCC1)Cc1ccccc1-2`: the inhibition was -19%.

In the case of `CC(Sc1nc2ccccc2c(=O)n1Cc1ccco1)C(=O)c1ccccc1` (stereo not given), the inhibition was 74.1% (active).

Take `C=CCNC(=O)CCCOc1cccc(C)c1`: the inhibition was 17.5%.

On to `CC(=O)Nc1ccc(S(=O)(=O)N2CCN(CCCOc3cc(C)ccc3C)CC2)cc1`, for which the inhibition is 84.1% (active).

In the case of `COc1ccc(C(C)=O)cc1COC(=O)Cn1cnc2ccccc2c1=O`, the inhibition is 28.2%.

On to `COc1cc(OC)c(NC(=O)c2ccc(Br)o2)cc1Cl`, for which the inhibition is 79.4% (active).

For `O=C1c2cccnc2C(Nc2ccc(S(=O)(=O)N3CCCCCC3)cc2)N1Cc1ccccc1` (stereo not given), the inhibition was 40.6%.

As for `COc1ccc2c(c1)OC(O)(C(F)(F)C(F)F)CC2=O` (stereo not given), the inhibition was 47.3%.

As to `N#CCSc1nc2ccccc2c(=O)n1-c1ccccc1`, the inhibition was 13.3%.

Consider `CCN(CC)C(=O)CSC1c2ccccc2C(=O)N1c1ccccc1` (stereo not given), for which the inhibition is 49.3%.

On to `C[N+](C)(C)CCNC(=O)c1c(O)c2c([nH]c1=O)CCCC2`, for which the inhibition was 7.7%.

In the case of `Cc1cc(C)nc(N2CCN(c3ncnc4c3oc3ccccc34)CC2)n1`, the inhibition was -16.1%.

In the case of `CN(Cc1ccccc1)C(=O)CCNC(=O)Cn1cnc2ccccc2c1=O`, the inhibition is -11.7%.

Consider `COC(=O)c1[nH]c2ccccc2c1NS(=O)(=O)c1ccc(OC)cc1OC`, for which the inhibition was 89.7% (active).

Regarding `CC(C)Oc1ccc(C(=O)NC(C)(C)CO)cc1`, the inhibition was 3.7%.

As to `O=C(Nc1cccnc1)c1ccc2c(c1)OCO2`, the inhibition was 35.6%.

Regarding `Cc1ccc(NC(=O)c2ccc(CSc3ncnc4nc[nH]c34)cc2)c(C)c1`, the inhibition is 11.8%.

For the molecule `COc1ccc(NS(=O)(=O)c2ccc(NC(C)=O)cc2)cc1OC`, the inhibition was 43.3%.

Take `CC(=O)NC1=NC(=O)CS1`: the inhibition is 6%.

Take `Cc1oc(-c2cccc(Cl)c2)[n+]([O-])c1C`: the inhibition is -4.8%.

In the case of `CCCNC(=O)C1CC(=O)N(c2ccc(OCC(=O)Nc3cccc(C)c3C)cc2)C1` (stereo not given), the inhibition is -17.2%.

For the molecule `COC(=O)c1cc(NC(=O)C2C3C=CC(C3)C2C(=O)O)cc(C(=O)OC)c1` (stereo not given), the inhibition was 2.5%.

With `CCOC(=O)c1cnc(SCC(=O)Nc2cccc(OC)c2)nc1N`, the inhibition was -12.1%.

Regarding `Cc1cc(C)c(OCC(=O)N/N=C/c2ccco2)c(C)c1`, the inhibition was 41.2%.

Regarding `Cc1cccc(CSc2nnc(NC(=O)CSc3nnc(C)s3)s2)c1`, the inhibition is 20.2%.

On to `O=C(Nc1ccc(S(=O)(=O)N2CCc3ccccc3C2)cc1)c1ccccc1`, for which the inhibition is 0.3%.

For `CCn1c(COc2ccccc2)nnc1SCC(=O)Nc1ccc2c(c1)OCCO2`, the inhibition was 18.3%.

Consider `Cc1ccc(-n2nc3ccc(NC(=O)/C=C/c4ccco4)cc3n2)cc1C`, for which the inhibition is -6.9%.

For the molecule `CCCCOc1ccc(-c2ncc(C(=O)OCC)c(N)n2)cc1`, the inhibition was -11.5%.

For `O=C(CCCOc1ccccc1)NCc1ccco1`, the inhibition is 36.6%.

With `Oc1ccccc1CNc1ncc(Br)cc1Br`, the inhibition was 39.4%.

Take `Cc1ccc(C(=O)Nc2nnc(-c3ccncc3)s2)o1`: the inhibition was 27%.

Regarding `Cc1ccc(C(c2sc3nc(C)nn3c2O)N2CCN(c3ccccc3)CC2)cc1` (stereo not given), the inhibition was 33.7%.

For the molecule `CC(C)(C)NC(=O)C(c1ccco1)N(Cc1ccc2c(c1)OCO2)C(=O)Cn1nnc2ccccc21` (stereo not given), the inhibition is 48.8%.

As for `COc1ccc(CNC(=O)C2CCC(CNc3c(N4CCOCC4)c(=O)c3=O)CC2)cc1` (stereo not given), the inhibition is -12.8%.

For `O=C1c2ccccc2C(=O)N1CCCc1nc(-c2ccccc2)no1`, the inhibition was 9.5%.

Turning to `CSc1nc(C)cc(SC(C(C)=O)C(=O)Nc2ccccc2)n1` (stereo not given), the inhibition is 11.6%.

On to `CC(C)(C)Cc1nnc(NC(=O)c2cc(-c3ccccc3)nc3ccccc23)s1`, for which the inhibition is 11.9%.

As to `Cc1ccc(S(=O)(=O)C2(S(=O)(=O)c3ccc(C)cc3)CCCC2)cc1`, the inhibition is 83.3% (active).

Turning to `CCCC(=O)N1c2ccc(-c3csc(N)n3)cc2CC1C` (stereo not given), the inhibition is 4.4%.

`CCOC(=O)N1CCN(C(=O)c2ccc(S(=O)(=O)c3ccc(C)cc3)c(NC(C)=O)c2)CC1`: the inhibition was 5.6%.

Take `COc1ccc2nc(SCC(=O)Nc3c(C)cc(C)cc3C)[nH]c2c1`: the inhibition was 64.3% (active).

With `O=C(c1ccco1)N1CCN(C(=O)C2c3ccccc3Oc3ccccc32)CC1`, the inhibition is 88.7% (active).

Consider `Cc1nc(N2CCCC2C(=O)O)c2oc3ccccc3c2n1` (stereo not given), for which the inhibition was 2.4%.

With `COC(=O)CN(C(=S)Nc1ccc(Cl)cc1)C1CC(=O)N(c2ccc(OC)cc2)C1=O` (stereo not given), the inhibition is 69.3% (active).

Turning to `N#C/C(=C1/CCCN1)c1ccccn1`, the inhibition was -7.3%.

Regarding `O=C1CSC(c2cccc(F)c2)N1c1ccc(O)cc1` (stereo not given), the inhibition is 26.3%.

As to `Cc1cc(OCCOc2cccc3cccnc23)c(C)cc1Cl`, the inhibition is 73.2% (active).

For `COc1ccc(OC)c2[nH]c(=O)c(CCNC(=O)C(C)(C)C)cc12`, the inhibition is 13.1%.

As for `COc1cc(C2C(C#N)=C(N)Oc3n[nH]c(-c4ccccn4)c32)cc(OC)c1OC` (stereo not given), the inhibition was 1.9%.

Regarding `COc1ccc(OC)c(C(=O)CSc2nnc(-c3cccs3)o2)c1`, the inhibition was 54.9% (active).

Turning to `Cc1c(C(=O)N2CC(C)OC(C)C2)sc2nc(-c3ccccc3)cn12` (stereo not given), the inhibition is 3.7%.

For the molecule `O=C(O)CCC(=O)Nc1ccc(N2CCOCC2)cc1`, the inhibition was -9%.

In the case of `COC(=O)CN1C(C)=Nc2ccc(Br)cc2C1c1ccccc1` (stereo not given), the inhibition was 43.4%.

Consider `Cc1noc(C)c1S(=O)(=O)N(CC(=O)Nc1ccc2c(c1)OCCO2)c1ccc(C(C)C)cc1`, for which the inhibition is 55.8% (active).

Consider `CCOC(=O)NNC(=O)c1ccc(Cl)cc1`, for which the inhibition was 6.6%.

As to `Cn1nc(C(F)(F)F)c2cc(NC(=O)OCC(C)(C)C)sc21`, the inhibition is 34.6%.

Regarding `COc1ccccc1-n1cnc2cc(NS(=O)(=O)c3ccccc3)ccc21`, the inhibition is 64.8% (active).

Consider `S=C(NCc1cccs1)Nc1ccc(Cl)cc1`, for which the inhibition was 89.7% (active).

For the molecule `O=C(Nc1nsc(-c2ccccc2)n1)c1ccncc1`, the inhibition was 93.3% (active).

Turning to `COC(=O)c1ccc(NC(=O)c2ccco2)cc1`, the inhibition was 53.1% (active).

Consider `CCOc1ccc(NC(=O)N(CC(C)C)CC(C)C)cc1`, for which the inhibition was 11.8%.

Turning to `Cc1ccc(NC(=O)C(C)c2cccc(C(=O)c3ccccc3)c2)cc1` (stereo not given), the inhibition was 92.1% (active).

For `Cc1cc(NC(=O)CCC2COc3ccccc3O2)no1` (stereo not given), the inhibition was 23.1%.

Turning to `Cc1ccc(NC2=NC(c3ccccc3)n3c(nc(C)cc3=O)N2)cc1` (stereo not given), the inhibition is 42.1%.

In the case of `CCC(=O)Nc1nc2ccccc2n1Cc1ccccc1C`, the inhibition was 49.7%.

Turning to `CCC(=O)c1ccc(OCC(O)CN2C(=O)NC(C)(C)C2=O)cc1` (stereo not given), the inhibition is 31.7%.

On to `CCOC(=O)N1CCN(C(=O)CSc2nnc(-c3c[nH]c4ccccc34)n2CCOC)CC1`, for which the inhibition was 4.5%.

For the molecule `COC(=O)CCNc1ccc2c(c1)OCCO2`, the inhibition is 24.9%.

`COc1cccc(-c2nn(C)c3sc(C(=O)N4CCN(c5ccccc5)CC4)cc23)c1`: the inhibition is 23.7%.

Take `COc1ccccc1-c1nnc(SCC(=O)Nc2cc(C)on2)o1`: the inhibition was -7.2%.

For the molecule `Cc1occc1C(=O)Nc1cccc(Cn2cccn2)c1`, the inhibition was 57% (active).

With `O=C(COc1ccccc1)NCCc1nc2ccccc2[nH]1`, the inhibition was 65.9% (active).

Turning to `CCOc1cc(-c2cc(-c3ccc(OC)cc3)nc(N)c2C#N)ccc1O`, the inhibition was 19.9%.

In the case of `CCOC(=O)c1c(C)[nH]c(C(=O)NCc2ccccc2OC)c1C`, the inhibition is 44.3%.

As for `COc1ccc(CCn2c(=N)c(C(=O)NCc3ccco3)cc3c(=O)n4cccc(C)c4nc32)cc1`, the inhibition is 25.7%.

Turning to `O=C(CNS(=O)(=O)c1ccc(Br)s1)NCc1ccc2c(c1)OCO2`, the inhibition is 63.1% (active).

Regarding `O=C(CN1CCN(c2ncc(C(F)(F)F)cc2Cl)CC1)Nc1ccc2c(c1)OCO2`, the inhibition was 22%.

As to `O=C(O)c1ccc(NC(=O)C2CCCCC2)cc1`, the inhibition was -21.5%.

Take `COc1ccc(-c2cn3ccsc3n2)cc1`: the inhibition is 14.3%.

Take `O=C1CN(C(=O)COC(=O)C2CC(=O)N(Cc3ccco3)C2)c2ccccc2N1` (stereo not given): the inhibition was -8.7%.

In the case of `CCn1c(Cc2ccccc2)nnc1SCC(=O)Nc1ccccc1`, the inhibition was 74% (active).

Consider `CCn1c(C)nc2cc(C(=O)NNS(=O)(=O)c3ccc(C)cc3C)ccc21`, for which the inhibition is 1.5%.

For the molecule `Cc1nnc(SCC(=O)NC2CCCC2)s1`, the inhibition is 19.1%.

`c1ccc2c(-c3nn4nnnc4c4ccccc34)cccc2c1`: the inhibition was 78.9% (active).

`Cc1ccc(-c2noc(CSc3nnc(-c4ccncc4)n3-c3ccc(F)cc3)n2)cc1`: the inhibition was 58.3% (active).

As for `CCOC(=O)N1CCC(NC(=O)Cc2cn(C)c3ccccc23)CC1`, the inhibition is -8.8%.

Consider `O=C1CC(Cc2ccccc2)C(=O)N1c1ccc(Cl)cn1` (stereo not given), for which the inhibition is 59.4% (active).

With `Cc1ccc(C(=O)N2CCCC2)c(F)c1F`, the inhibition is 9.6%.

The values are drawn from PubChem BioAssay AID778 (Sanford-Burnham Center for Chemical Genomics, 2007).
